# Results published in PubChem BioAssay.
# Activity calls are given as the source filed them.
# Columns and labels:
# [1] = binders of probe aFSTL3 on microarray, primary screen, stem cell growth factor project, biochemical, small-molecule microarray, fluorescence 635/667 (AID 1064); settings: higher = more signal;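 note: measures binding of the biotinylated anti-FSTL3 antibody to printed compounds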
# [2] = binders from COS7 lysate, DM2A8 probe, primary screen, torsin A project, cell lysate, small-molecule microarray, fluorescence 635/667 (AID 1065); settings: higher = more signal, COS7 lysate expressing mutant human TOR1A
# [3] = binders of probe aFGF2 on microarray, primary screen, stem cell growth factor project, biochemical, small-molecule microarray, fluorescence 635/667 (AID 1067); settings: higher = more signal;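 note: measures binding of biotinylated aFGF2 protein to printed compounds on slides; z-score merges feature fluorescence and signal-to-noise across triplicate slides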
# [4] = binders of probe aFGF10 on microarray, primary screen, stem cell growth factor project, biochemical, small-molecule microarray, fluorescence 635/667 (AID 1071); settings: higher = more signal;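 note: score merges 667 nm spot intensity and signal to noise from triplicate slides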
# [5] = target: Neurogenic locus notch homolog protein 2 (Homo sapiens) (UniProt Q04721); assay: Notch2 binders on small-molecule microarrays, primary screen, biochemical, small-molecule microarray, 635 nm fluorescence, stem cell growth factors (AID 1073); settings: Notch2 binding, higher = more signal
# [6] = target: Pro-neuregulin-1, membrane-bound isoform (Homo sapiens) (UniProt Q02297); assay: NRG1 binders on small-molecule microarrays, primary screen, psychiatric disease protein project, biochemical, small-molecule microarray, fluorescence 635/667 (AID 1075); settings: NRG1 binding, 635 nm fluorescence, higher = more signal;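 note: score combines 667 nm spot fluorescence with signal to noise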
# [7] = tested on: Neuregulin-1 EGF-like domain; assay: binders of neuregulin-1 EGF-like domain, primary screen, biochemical, small-molecule microarray, 635 nm fluorescence (AID 1081); settings: small-molecule microarray binding, higher = more signal;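 note: binding of the protein to compounds printed on small-molecule microarray slides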
# [8] = FRG1 promoter luciferase signal modulators, primary screen, FRG1 inhibition for FSHD, cell-based, C2C12 myotubes, firefly/Renilla luciferase, luminescence (AID 1084); settings: higher = more signal, called active from +8 up or from −8 down
# [9] = binders of probe aFST on microarray, primary screen, stem cell growth factor project, biochemical, small-molecule microarray, fluorescence 635/667 (AID 1086); settings: higher = more signal;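 note: score merges 667 nm fluorescence with signal-to-noise of each printed compound spot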
# [10] = binders of probe aHhip on microarray, primary screen, stem cell growth factor project, biochemical, small-molecule microarray, fluorescence 635/667 (AID 1087); settings: higher = more signal;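 note: score merges spot fluorescence at 667nm with spot signal to noise ratio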
# [11] = tested on: PRMT1 (protein arginine N-methyltransferase 1); assay: PRMT1 binders on small-molecule microarrays, primary screen, biochemical, small-molecule microarray, 635 nm fluorescence (AID 1088); settings: small-molecule microarray binding, higher = more signal;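 note: binding of Prmt1 protein to compounds spotted on small-molecule microarray slides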
# [12] = yeast growth modulation, basal conditions, primary screen, YJM789 clinical isolate, OD600, 24 h (AID 1089);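 note: growth of clinical yeast isolate S. cerevisiae YJM 789 seeded 1000 cells per well; test concentration not given here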; settings: S. cerevisiae YJM789 growth, higher = more signal, called active from +8 up or from −8 down
# [13] = fission yeast growth modulation, primary screen, strain 972, OD600, 24 h, no modulator (AID 1090);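 note: basal condition with compound alone and no growth modifier present; test concentration not given here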; settings: S. pombe 972 growth, higher = more signal, called active from +8 up or from −8 down
# [14] = S. cerevisiae growth modulation with rapamycin, primary screen, strain BY4716, OD600, 96 h (AID 1091); settings: higher = more signal, called active from +8 up or from −8 down; note: test concentration not given here
# [15] = target: Torsin-1A-interacting protein 2 (Homo sapiens) (UniProt Q8NFQ8); assay: LULL1 binders on small-molecule microarray, primary screen, cell lysate, human LULL1 lysate, 635/667 nm fluorescence (AID 1092); settings: hLULL1 lysate binding, 635 nm fluorescence, higher = more signal;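 note: probe is lysate of COS7 cells overexpressing human LULL1; score merges per-feature 667 nm fluorescence with signal-to-noise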
# [16] = E. coli growth modulation, two-sided OD650, primary screen, E. coli filamentation project, strain DRC41, 24 h (AID 1093); settings: OD650, 24 h, higher = more signal, called active from +8 up or from −8 down;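 note: MC1000 strain lacking acrAB efflux and sulA so SOS filamentation is blocked; test concentration not given here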
# [17] = small-molecule microarray binders of probe aLefty2, primary screen, biochemical, biotinylated probe, 635/667 nm fluorescence (AID 1094); settings: higher = more signal;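 note: score merges spot fluorescence near 667 nm with spot signal-to-noise ratio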
# [18] = tested on: Noggin (protein binding on small-molecule microarray); assay: Noggin binders on small-molecule microarray, primary screen, biochemical, 635/667 nm fluorescence (AID 1095); settings: 635 nm fluorescence, higher = more signal;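 note: score merges 667 nm feature fluorescence with signal to noise over triplicate slides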
# [19] = target: Neurogenic locus notch homolog protein 3 (Homo sapiens) (UniProt Q9UM47); assay: NOTCH3 binders on small-molecule microarray, primary screen, biochemical, 635/667 nm fluorescence (AID 1096); settings: NOTCH3 binding, 635 nm fluorescence, higher = more signal
# [20] = small-molecule microarray binders of probe aEGFR, primary screen, biochemical, biotinylated probe, 635/667 nm fluorescence (AID 1097); settings: higher = more signal;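 note: probe is a biotinylated anti-EGFR antibody binding compounds printed on slides; score combines fluorescence near 667 nm and signal to noise of each spot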
# Chain of Neurogenic locus notch homolog protein 2 (Homo sapiens) (Q04721 whole entry, looked up, canonical isoform): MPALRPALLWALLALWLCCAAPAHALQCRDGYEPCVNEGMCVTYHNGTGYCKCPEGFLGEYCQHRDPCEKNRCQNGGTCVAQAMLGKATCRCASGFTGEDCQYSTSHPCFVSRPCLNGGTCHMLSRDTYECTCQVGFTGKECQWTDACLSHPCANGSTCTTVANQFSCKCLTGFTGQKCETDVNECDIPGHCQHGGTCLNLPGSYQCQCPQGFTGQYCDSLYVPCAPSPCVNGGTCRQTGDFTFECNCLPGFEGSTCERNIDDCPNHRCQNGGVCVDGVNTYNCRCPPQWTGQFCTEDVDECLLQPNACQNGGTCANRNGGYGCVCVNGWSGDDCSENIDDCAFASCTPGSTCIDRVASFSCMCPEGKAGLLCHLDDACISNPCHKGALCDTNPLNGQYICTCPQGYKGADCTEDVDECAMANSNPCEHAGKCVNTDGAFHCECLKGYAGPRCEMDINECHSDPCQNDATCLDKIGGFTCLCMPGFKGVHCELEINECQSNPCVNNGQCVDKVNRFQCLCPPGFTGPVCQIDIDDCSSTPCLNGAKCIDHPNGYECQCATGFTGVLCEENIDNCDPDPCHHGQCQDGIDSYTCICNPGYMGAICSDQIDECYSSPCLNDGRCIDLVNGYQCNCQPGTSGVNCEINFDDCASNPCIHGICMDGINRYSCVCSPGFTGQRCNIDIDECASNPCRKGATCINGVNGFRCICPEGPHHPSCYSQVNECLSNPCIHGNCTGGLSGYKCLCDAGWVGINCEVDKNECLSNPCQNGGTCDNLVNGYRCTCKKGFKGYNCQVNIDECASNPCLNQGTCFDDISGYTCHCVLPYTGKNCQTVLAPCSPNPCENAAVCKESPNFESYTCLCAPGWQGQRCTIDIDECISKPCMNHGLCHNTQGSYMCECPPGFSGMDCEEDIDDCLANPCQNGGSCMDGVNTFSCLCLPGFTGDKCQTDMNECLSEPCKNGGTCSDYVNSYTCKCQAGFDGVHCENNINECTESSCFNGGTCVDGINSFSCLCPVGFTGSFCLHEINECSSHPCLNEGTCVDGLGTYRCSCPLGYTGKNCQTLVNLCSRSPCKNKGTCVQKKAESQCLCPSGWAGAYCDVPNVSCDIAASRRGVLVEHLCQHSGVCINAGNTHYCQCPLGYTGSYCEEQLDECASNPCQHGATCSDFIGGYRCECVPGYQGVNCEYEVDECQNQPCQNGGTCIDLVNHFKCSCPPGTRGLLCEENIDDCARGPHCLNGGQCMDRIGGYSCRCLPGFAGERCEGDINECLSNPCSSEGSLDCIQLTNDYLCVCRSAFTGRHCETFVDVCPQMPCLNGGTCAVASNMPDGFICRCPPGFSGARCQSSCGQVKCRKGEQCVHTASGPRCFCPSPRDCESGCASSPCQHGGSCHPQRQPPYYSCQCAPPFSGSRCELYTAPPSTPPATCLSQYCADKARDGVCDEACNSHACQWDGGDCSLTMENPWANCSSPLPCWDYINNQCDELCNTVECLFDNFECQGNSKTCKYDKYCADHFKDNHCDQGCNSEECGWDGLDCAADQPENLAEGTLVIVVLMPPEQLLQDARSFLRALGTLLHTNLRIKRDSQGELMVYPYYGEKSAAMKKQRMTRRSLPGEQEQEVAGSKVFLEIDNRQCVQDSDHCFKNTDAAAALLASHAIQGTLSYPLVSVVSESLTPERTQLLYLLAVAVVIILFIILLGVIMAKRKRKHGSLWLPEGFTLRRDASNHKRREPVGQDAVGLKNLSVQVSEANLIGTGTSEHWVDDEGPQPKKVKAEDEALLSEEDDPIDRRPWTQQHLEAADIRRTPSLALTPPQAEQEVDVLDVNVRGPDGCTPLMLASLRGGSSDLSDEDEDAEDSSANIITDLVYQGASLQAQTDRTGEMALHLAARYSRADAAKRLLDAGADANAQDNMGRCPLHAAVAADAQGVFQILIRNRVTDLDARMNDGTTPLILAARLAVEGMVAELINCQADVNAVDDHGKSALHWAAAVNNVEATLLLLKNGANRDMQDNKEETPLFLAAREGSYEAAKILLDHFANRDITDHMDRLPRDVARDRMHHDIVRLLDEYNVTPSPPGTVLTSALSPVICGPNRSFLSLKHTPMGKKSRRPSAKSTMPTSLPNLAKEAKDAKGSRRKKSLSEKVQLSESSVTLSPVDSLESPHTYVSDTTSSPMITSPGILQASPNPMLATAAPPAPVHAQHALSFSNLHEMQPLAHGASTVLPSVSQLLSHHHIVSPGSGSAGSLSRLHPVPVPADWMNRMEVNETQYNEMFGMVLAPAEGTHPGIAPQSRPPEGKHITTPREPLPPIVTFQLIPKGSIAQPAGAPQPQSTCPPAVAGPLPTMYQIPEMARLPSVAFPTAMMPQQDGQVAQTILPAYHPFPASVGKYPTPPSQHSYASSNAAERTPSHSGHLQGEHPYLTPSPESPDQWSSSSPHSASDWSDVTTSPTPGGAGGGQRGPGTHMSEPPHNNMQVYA
# Chain of Pro-neuregulin-1, membrane-bound isoform (Homo sapiens) (Q02297 whole entry, looked up, the tested form may be a part, canonical isoform): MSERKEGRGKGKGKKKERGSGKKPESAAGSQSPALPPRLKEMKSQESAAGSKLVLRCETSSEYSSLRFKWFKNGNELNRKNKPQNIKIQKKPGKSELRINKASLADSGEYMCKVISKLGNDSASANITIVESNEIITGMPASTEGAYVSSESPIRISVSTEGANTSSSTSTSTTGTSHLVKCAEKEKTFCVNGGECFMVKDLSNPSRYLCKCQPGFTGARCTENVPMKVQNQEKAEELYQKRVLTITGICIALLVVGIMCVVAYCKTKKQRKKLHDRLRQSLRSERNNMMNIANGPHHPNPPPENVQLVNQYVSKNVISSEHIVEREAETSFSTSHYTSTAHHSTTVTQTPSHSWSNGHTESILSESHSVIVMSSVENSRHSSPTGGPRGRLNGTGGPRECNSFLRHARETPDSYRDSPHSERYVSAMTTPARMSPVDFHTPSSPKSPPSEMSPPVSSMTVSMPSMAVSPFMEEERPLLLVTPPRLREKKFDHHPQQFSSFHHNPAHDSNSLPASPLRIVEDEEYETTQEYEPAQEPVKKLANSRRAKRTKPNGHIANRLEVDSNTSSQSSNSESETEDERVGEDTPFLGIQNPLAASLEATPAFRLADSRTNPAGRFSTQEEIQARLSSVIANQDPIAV
# Chain of Torsin-1A-interacting protein 2 (Homo sapiens) (Q8NFQ8 whole entry, looked up): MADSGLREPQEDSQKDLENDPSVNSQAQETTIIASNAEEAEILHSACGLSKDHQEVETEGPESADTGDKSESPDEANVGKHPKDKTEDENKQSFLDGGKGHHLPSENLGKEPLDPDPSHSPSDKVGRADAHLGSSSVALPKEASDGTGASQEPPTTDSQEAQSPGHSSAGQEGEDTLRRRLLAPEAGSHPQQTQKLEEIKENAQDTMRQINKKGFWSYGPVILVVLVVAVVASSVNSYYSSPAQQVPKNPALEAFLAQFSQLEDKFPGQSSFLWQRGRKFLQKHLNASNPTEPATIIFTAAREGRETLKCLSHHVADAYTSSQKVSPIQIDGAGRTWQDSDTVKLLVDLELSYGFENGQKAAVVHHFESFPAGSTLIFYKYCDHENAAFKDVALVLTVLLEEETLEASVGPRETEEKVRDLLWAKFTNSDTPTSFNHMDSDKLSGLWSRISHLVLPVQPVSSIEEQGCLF
Structure (SMILES),composite z-score [1],composite z-score [2],composite z-score [3],composite z-score [4],composite z-score [5],composite z-score [6],composite z-score [7],z-score [8],composite z-score [9],composite z-score [10],composite z-score [11],z-score [12],z-score [13],z-score [14],composite z-score [15],z-score [16],composite z-score [17],composite z-score [18],composite z-score [19],composite z-score [20]
CN1C(=O)C2C(C1=O)C1C=C(CCCO)C2C(C2CC2)N1C (stereo not given),0.227,-0.144,0.078,0.333,0.196,0.496,0.625,-0.818 (inactive),-0.196,-0.385,0.74,-1.39 (inactive),-0.339 (inactive),-0.517 (inactive),2.52,-0.797 (inactive),-0.0812,-0.21,-0.312,-0.0922
COCCOC(=O)N1C(=O)[C@@]2(c3ccccc31)[C@H](C(=O)Nc1nc3ccccc3s1)[C@H]1C(=O)O[C@H](c3ccccc3)[C@H](c3ccccc3)N1[C@@H]2c1ccccc1OCCO,0.451,0.0049,-0.0036,0.798,1.15,1.05,1.2,2.13 (inactive),0.318,0.157,1.56,2.4 (inactive),2.78 (inactive),5.08 (inactive),2.73,0.694 (inactive),0.248,0.579,1.1,-0.0035
COc1ccc([Si](C)(C)[C@H]2[C@H](CC(=O)N3CCC[C@H]3CO)O[C@@]3(C(=O)N(C)c4ccccc43)[C@@H]2C)cc1,0.735,0.384,-0.0375,-0.0959,-0.711,0.63,1.4,-0.0568 (inactive),0.324,0.394,0.969,-0.42 (inactive),-0.134 (inactive),-0.401 (inactive),0.757,-0.735 (inactive),-0.0258,1.85,0.207,-0.151
C=CCN1C(=O)[C@@]2(O[C@@H](CCO)[C@H]([Si](C)(C)c3ccc(OC)cc3)[C@H]2C)c2cc(N3CCCCC3=O)ccc21,-0.217,0.504,-0.0415,0.268,0.704,1.12,1.14,-1.11 (inactive),0.2,0.0373,1.55,0.451 (inactive),0.215 (inactive),1.81 (inactive),2.24,0.649 (inactive),-0.157,1.19,0.868,-0.0662
COC(=O)[C@@]1(Cc2ccc(F)cc2)[C@H]2c3cc(C(=O)N(C)C)n(CCF)c3C[C@H]2CN1C(=O)c1ccccc1,0.267,0.0612,0.131,0.623,1.22,1.83,1.06,-1.3 (inactive),0.329,0.0274,-0.0162,-2.02 (inactive),0.287 (inactive),-0.318 (inactive),2.35,1.25 (inactive),0.265,0.104,-0.0282,-0.0896
